A selection: hits, their analogues and other compounds. The true share with any hit is near 0.38%.
EPAC1 antagonist: blocks human EPAC1 exchange factor | O95398 | EPAC1 GEF assay, Rap1b-BODIPY-GDP exchange fluorescence | Potency, µM (titrated, usually from 115 µM), hits mostly inhibitors | actives 0.14% (n = 360,000) | AID 720709; note: nearly all actives have a fitted effect of over 50% in size
Target sequence (O95398 whole entry, looked up): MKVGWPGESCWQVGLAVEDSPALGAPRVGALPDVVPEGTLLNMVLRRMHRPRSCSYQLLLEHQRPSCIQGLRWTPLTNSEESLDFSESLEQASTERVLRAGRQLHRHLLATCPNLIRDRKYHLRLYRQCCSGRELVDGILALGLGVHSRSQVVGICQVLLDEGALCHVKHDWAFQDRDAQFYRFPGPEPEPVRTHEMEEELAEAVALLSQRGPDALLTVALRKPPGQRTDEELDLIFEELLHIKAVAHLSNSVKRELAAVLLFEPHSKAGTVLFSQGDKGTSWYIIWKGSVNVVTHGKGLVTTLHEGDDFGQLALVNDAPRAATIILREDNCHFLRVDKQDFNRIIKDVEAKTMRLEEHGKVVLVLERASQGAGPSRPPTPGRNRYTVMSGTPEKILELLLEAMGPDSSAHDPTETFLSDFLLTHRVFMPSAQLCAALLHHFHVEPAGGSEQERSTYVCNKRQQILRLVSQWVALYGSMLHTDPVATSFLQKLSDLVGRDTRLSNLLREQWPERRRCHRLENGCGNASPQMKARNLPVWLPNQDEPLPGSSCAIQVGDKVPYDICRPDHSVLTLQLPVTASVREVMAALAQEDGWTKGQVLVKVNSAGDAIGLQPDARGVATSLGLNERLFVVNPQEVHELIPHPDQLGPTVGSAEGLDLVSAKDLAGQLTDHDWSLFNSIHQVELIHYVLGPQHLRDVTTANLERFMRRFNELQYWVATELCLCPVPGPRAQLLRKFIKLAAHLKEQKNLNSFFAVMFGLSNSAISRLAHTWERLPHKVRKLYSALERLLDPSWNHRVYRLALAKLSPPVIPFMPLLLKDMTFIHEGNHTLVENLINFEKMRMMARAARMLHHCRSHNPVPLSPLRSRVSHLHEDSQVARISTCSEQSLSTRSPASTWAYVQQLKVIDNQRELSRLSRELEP
EPAC2 ag: agonists of human EPAC2 (RAPGEF4); Q8WZA2; EPAC2 activation, biochemical qHTS; response scale: 100% = 6.5 mM cAMP response; Potency, µM (top dose mostly 154 µM), hits mostly activators; actives 0.079% (n = 360,000); note: nearly all actives have a fitted effect of over 50% in size
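Guanine nucleotide exchange by EPAC2 is measured as reduced fluorescence of BODIPY-GDP once it is released from 250 nM Rap1B. Plates are read kinetically for 30 min at room temperature; results are scaled to 6.5 mM cAMP.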
EPAC2 antag: blocks human EPAC2 exchange factor; Q8WZA2; EPAC2 GEF exchange of Rap1B-BODIPY-GDP, fluorescence; Potency, µM (highest dose often 114 µM), hits mostly inhibitors; actives 0.18% (n = 360,000); AID 720708; note: nearly all actives have a fitted effect of over 45% in size
EPAC1 ag: EPAC1 (human) agonism | EPAC1 agonist qHTS, biochemical assay; response scale: 100% = response to 6.5 mM cAMP | Potency, µM (series often up to 154 µM), usual class: activators | actives 0.073% (n = 360,000); note: nearly all actives have a fitted effect of over 60% in size
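Normalized to 6.5 mM cAMP, activity reflects EPAC1-catalysed release of BODIPY-GDP from Rap1B, followed kinetically over 30 min at 480 nm excitation, 540 nm emission. Reaction contained 100 nM EPAC1, 250 nM Rap1B-BODIPY-GDP, 50 uM GDP.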
Hits are given with their value; – = inactive; ? = inconclusive; ! = a repeat was not active. Calls come from the whole dose curve; as a rule, active = well fitted curve in the direction sought with a large enough effect; inconclusive = small, poorly fitted or top-dose-only effect, or another doubt; inactive = no such curve, though single readings can be large; an effect the other way counts as inactive or inconclusive.

SMILES | EPAC1 antagonist | EPAC2 ag | EPAC2 antag | EPAC1 ag
NNC(=O)Cc1cccc2ccc(Cl)cc12 | – | – | – | –
CN(C)c1cc(Cl)c2nonc2c1N | 50µM | – | – | –
COc1ccc(OCCC(=O)OCC(=O)Nc2ccc(S(=O)(=O)N3CCOCC3)cc2)cc1 | ? | – | – | –
CC(=O)NC(c1ccccc1)c1nc(-c2ccc(Cl)cc2)cs1 (stereo not drawn) | – | – | – | –
Cc1cc(C)c(NC(=O)CNC(=O)CN(C)Cc2ccc(Br)s2)c(C)c1 | – | – | – | –
C/C(=N\NC(=O)c1cc(O)ccc1O)c1cccc(NC(=O)c2cccc(Cl)c2)c1 | ? | – | – | –
C/C(=N\NC(=O)c1cc(O)ccc1O)c1cccc(NC(=O)c2ccc(Cl)cc2)c1 | 50µM | – | – | –
COc1ccc(NC(=O)CSc2nnc(-c3cccs3)n2N)cc1S(N)(=O)=O | – | – | – | –
COc1ccccc1NS(=O)(=O)c1ccc(C(=O)NCC(c2cccs2)N2CCOCC2)cc1 (stereo not drawn) | – | – | – | –
O=C(NCc1ccccc1)c1ccc2nc(-c3ccco3)c(-c3ccco3)nc2c1 | 32µM | – | – | –
Cc1ccc(-c2ccc(CCC(=O)O)n2-c2ccc(O)cc2)cc1 | – | – | – | –
CCCN(C)C1CN(Cc2cn(Cc3ccccc3)nn2)S(=O)(=O)C1 (stereo not drawn) | – | – | – | –
O=[N+]([O-])/C=C/c1cn(Cc2ccc(Cl)cc2)c2ccccc12 | – | 100µM | – | ?
N#Cc1ccccc1S(=O)(=O)N1CCN(C(=O)C2CC(=O)N(c3ccc4c(c3)OCCO4)C2)CC1 (stereo not drawn) | – | – | – | –
CCOC(=O)C1=CCC(c2ccc(Cl)cc2)N(S(=O)(=O)c2ccc(C)cc2)C1 (stereo not drawn) | – | – | – | –
CC(C)(C)CNC(=O)c1cccc2c1C(=O)c1ccc(N3CCCC3)cc1S2(=O)=O | – | – | – | ?
Cc1ccc(S(=O)(=O)N2CCCCC2)cc1C(=O)NCCC1=CCCCC1 | – | – | – | 112µM
Cc1ccc(CN2CC(N3CCN(C)CC3)CS2(=O)=O)cc1 (stereo not drawn) | – | – | – | –
Cc1ccc2nc(N3C(=O)C(O)=C(C(=O)c4ccc(C)o4)C3c3cccc(O)c3)sc2c1 (stereo not drawn) | 50µM | – | – | –
COCCCNC1=C(Cl)C(=O)c2ccccc2C1=O | – | – | – | –
CC(C)(C)OC(=O)N1CCC(C(=O)Nc2cccc(C(=O)NCc3ccccc3)c2)CC1 | – | – | – | –
COCCn1c(-c2ccc(OC)cc2)c(-c2ccc(OC)cc2)oc1=O | – | – | 35µM | –
CCCn1nc(-c2ccccc2)c2nc3ccccc3nc21 | – | – | – | –
CC(=O)OCCn1c2nc(=O)[nH]c(=O)c-2nc2cc(C)c(C)cc21 | – | 100µM | – | 50µM
CCN1CCN(Cc2c(O)ccc3c2O/C(=C\C=C\c2ccccc2)C3=O)CC1 | – | ? | – | 100µM
SMILES | EPAC1 antagonist | EPAC2 ag | EPAC2 antag | EPAC1 ag
CCCOc1ccc(Cc2nn3c(=O)/c(=C/c4ccco4)sc3nc2=O)cc1 | – | – | – | –
COc1ccc(S(=O)(=O)N2CCN(C(=O)c3cc(C)nc4ccccc34)CC2)cc1OC | – | – | – | –
Cn1c(O)c(N=NC(=O)c2ccccc2O)c2ccccc21 | 32µM | – | – | –
O=C(O)CC(SCC(=O)Nc1ccc(Cl)c(S(=O)(=O)N2CCOCC2)c1)C(=O)O (stereo not drawn) | – | – | – | –
O=C(CCN1CCN(c2ccccc2)CC1)N/N=C/c1ccc(O)c(O)c1O | 79µM | – | – | –
O=C(Nc1cccc(OC(F)(F)F)c1)C1Cc2c(-c3cccc(F)c3)ccnc2O1 (stereo not drawn) | – | – | ? | –
N[C@@H](Cc1cc(I)c(Oc2ccc(O)c(I)c2)c(I)c1)C(=O)O | 50µM! | – | ? | –
CN(Cc1ccco1)c1ncnc2ccc(-c3ccc4c(c3)OCO4)cc12 | – | – | ? | –
CC(C)NC(=O)c1sc2nc(-c3cccs3)cc(-c3cccs3)c2c1N | – | ? | – | –
CC1=CC(C)(C)N2C(=O)C(=Nc3ccc(O)cc3)c3cccc1c32 | 79µM | – | ? | –
Cc1cccc(NC(=O)C(=O)NNC(=O)c2ccc(C(C)(C)C)cc2)c1 | ? | – | – | –
O=C(NCc1ccc(F)cc1F)[C@@H]1CCCN1C(=O)[C@@H]1CCCN1C(=O)c1cccs1 | – | – | – | –
O=C(NCCCN1CCCCCC1)c1ccc(CS(=O)(=O)Cc2ccccc2F)o1 | – | – | – | –
CC(C)(C)CNC(=O)c1cccc2c1C(=O)c1ccc(-c3cc4ccccc4o3)cc1S2(=O)=O | ? | 100µM | – | –
C[C@@H]1CN([C@@H](C)CO)C(=O)CCCn2nncc2CO[C@H]1CN(C)S(=O)(=O)c1ccccc1F | – | – | – | –
Cc1ccc(Cl)c2sc(N3CCN(C(=O)c4ccco4)CC3)nc12 | – | – | – | 100µM
Nc1c(C(=O)C2CC2)sc2nc(-c3cccs3)cc(C(F)(F)F)c12 | – | 112µM | – | –
N[C@@H](Cc1cc(I)c(Oc2cc(I)c(O)c(I)c2)c(I)c1)C(=O)O | ? | – | – | –
COc1cccc(C(=O)/C=C/c2ccc(OCC#N)c(OC)c2)c1 | 22µM | – | – | –
COc1ccc(N=Nc2nc3cc(Br)c(Br)cc3n2C)c(OC)c1 | – | – | – | 112µM
COc1ccc(N/C=C2\CCc3ccccc3C2=O)cc1 | – | 100µM | – | ?
COc1ccccc1/C=C/C=c1\sc2nc(=O)c(Cc3ccccc3)nn2c1=O | 35µM | ? | – | –
CC1CCN(c2ccc3c(c2)S(=O)(=O)c2cccc(C(=O)NC4CCCCC4)c2C3=O)CC1 | – | 50µM | – | 28µM
CCC1CCCCN1CCCNC(=O)c1ccc(CS(=O)(=O)Cc2ccccc2F)o1 (stereo not drawn) | – | – | 22µM | –
COc1ccc2nc(N3C(=O)C(O)=C(C(=O)c4ccco4)C3c3ccc(OC)c(OC)c3)sc2c1 (stereo not drawn) | – | – | – | –
SMILES | EPAC1 antagonist | EPAC2 ag | EPAC2 antag | EPAC1 ag
O=C(NC1CCCCC1)c1cccc2c1C(=O)c1ccc(N3CCCC3)cc1S2(=O)=O | – | – | – | –
COc1cc(N=C2C(=O)N3c4c(cccc42)C(C)=CC3(C)C)cc(OC)c1 | – | – | – | –
Cc1nc2cc(NC(=O)N3CCN(c4ccccn4)CC3)ccc2o1 | – | – | – | –
O=S(=O)(O)c1ccc(N=NNc2ccc(Br)cc2)cc1 | – | – | 45µM | –
CC1(C)CC[C@]2(C(=O)O)CC[C@]3(C)C(=CC[C@@H]4[C@@]5(C)CC[C@H](O[C@@H]6O[C@H](C(=O)O)[C@@H](O)[C@H](O[C@@H]7OC[C@H](O)[C@H](O)[C@H]7O)[C@H]6O)C(C)(C)[C@@H]5CC[C@]43C)[C@@H]2C1 | 50µM | – | – | –
CC1=Nc2ccccc2/C1=C/c1c(N)n2c(S(=O)(=O)C(C)C)nsc2nc1=O | – | – | – | –
O=C(NCc1ccccc1C(F)(F)F)c1cccc2c1C(=O)c1ccc(N3CCCCC3)cc1S2(=O)=O | – | 100µM | – | –

Bioassay records (PubChem)
